Key:
Assay in all cases: PBM binding z-score (relative to random genomic background probes); higher = stronger binding; sequences stand for … in GC…GCGATTGACAGCGTAGAATGAAGG
[1] = system: PPARg:RXRa DBDmut IVT, anti-RXR (DBD mutation: RXRa K156A/R161A, NR concentration 270 nM, RXRa partner concentration 90 nM)
Summary of the method: (§1)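 On custom Agilent 4×180K arrays, double-stranded probes with 34-nt variable regions carried direct-repeat seeds, single-nucleotide variants, half-site ablations or random human genomic background. Ligand-free nuclear receptor dimers were applied for 1 h, and binding was read with antibodies against each partner (one per run). Binding z-scores come from regression-normalized fluorescence, with the random background probes as reference.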

[2] = system: PPARg:RXRa IVT, anti-PPARg (NR concentration 270 nM, RXRa partner concentration 90 nM)
Summary of the method: as §1

[3] = system: PPARg DBDmut:RXRa IVT, anti-PPARg (DBD mutation: PPARg1 K132A/R137A, NR concentration 270 nM, RXRa partner concentration 90 nM)
Summary of the method: as §1

[4] = system: PPARg DBDmut IVT, anti-PPARg (DBD mutation: PPARg1 K132A/R137A, NR concentration 270 nM)
Summary of the method: as §1

[5] = system: PPARg homodimer (NR concentration 180 nM)
Summary of the method: as §1

[6] = system: PXR:RXRa (NR concentration 270 nM, RXRa partner concentration 90 nM)
Summary of the method: as §1

[7] = system: PXR homodimer (NR concentration 270 nM)
Summary of the method: as §1

[8] = system: RARa:RXR (NR concentration 270 nM, RXRa partner concentration 90 nM)
Summary of the method: as §1

[9] = system: RARa homodimer (NR concentration 270 nM)
Summary of the method: as §1

[10] = system: RARb:RXRa (NR concentration 270 nM, RXRa partner concentration 90 nM)
Summary of the method: as §1

[11] = system: RARb homodimer (NR concentration 270 nM)
Summary of the method: as §1

[12] = system: RARg:RXRa (NR concentration 270 nM, RXRa partner concentration 90 nM)
Summary of the method: as §1

[13] = system: RARg homodimer (NR concentration 270 nM)
Summary of the method: as §1

[14] = system: RXRa DBDmut IVT, anti-RXR (DBD mutation: RXRa K156A/R161A, NR concentration 90 nM)
Summary of the method: as §1

[15] = system: RXRa homodimer (NR concentration 180 nM)
Summary of the method: as §1

[16] = system: THRa:RXRa (NR concentration 90 nM, RXRa partner concentration 90 nM)
Summary of the method: as §1

[17] = system: THRa homodimer (NR concentration 90 nM)
Summary of the method: as §1

[18] = system: VDR homodimer (NR concentration 270 nM)
Summary of the method: as §1

Row | Sequence | PBM binding z-score [1] | PBM binding z-score [2] | PBM binding z-score [3] | PBM binding z-score [4] | PBM binding z-score [5] | PBM binding z-score [6] | PBM binding z-score [7] | PBM binding z-score [8] | PBM binding z-score [9] | PBM binding z-score [10] | PBM binding z-score [11] | PBM binding z-score [12] | PBM binding z-score [13] | PBM binding z-score [14] | PBM binding z-score [15] | PBM binding z-score [16] | PBM binding z-score [17] | PBM binding z-score [18]
1 | TTACCAAGGTGAGCTGAGGTCCTTGATCCAACTC | 0.555 | 1.8 | -0.248 | -1.12 | -0.702 | 1.26 | -0.737 | 0.613 | -1.39 | 1.04 | 0.469 | 0.18 | 0.227 | -0.639 | 0.399 | 3.79 | 0.733 | -0.397
2 | CCGAGTAGGTTATGGGGCATACAGGCAACGGTGA | 2.66 | 3.61 | 0.382 | 0.114 | 1.1 | -0.123 | -0.0326 | -0.237 | 0.493 | 0.987 | 0.844 | 0.575 | 0.725 | -0.471 | 0.691 | 0.28 | -0.0646 | 0.0894
3 | GCTTGTAGATCAAGGATAAGAAAGACTAAGCTAA | 0.345 | -0.0525 | -0.469 | -0.526 | -0.571 | -0.567 | -0.33 | -0.653 | -1.12 | -1.81 | -1.36 | -0.352 | -0.0867 | -0.727 | -0.555 | 0.0456 | -0.696 | -0.57
4 | CCGACTGGGGCAAGGTTACCGTAACGCACAGCCA | 3.53 | 3.71 | -0.69 | -1 | -0.362 | 0.043 | -0.221 | 0.745 | -0.534 | 1.69 | 1.39 | 1.08 | 1.28 | -0.694 | 1.04 | 1.22 | 0.42 | -0.25
5 | TCTTGTAGATCAACAGGCGGTTAAGAAAGATCGA | 1.91 | 0.45 | 0.508 | 0.822 | -0.291 | 0.038 | -0.259 | 0.363 | -0.0268 | -0.0147 | -0.586 | 0.0814 | -0.187 | 0.904 | 0.0872 | -0.136 | -0.273 | -0.602
6 | GCTCGGAGGACAAGGTCAGAGCTTTGTCCGTAGA | -0.433 | 0.861 | -1.56 | -1.45 | 0.708 | 1.55 | -0.264 | 2.24 | -0.542 | 3.52 | 2.9 | 3.28 | 3.6 | 0.373 | 2.33 | 2.87 | 1.13 | 0.705
7 | ATCTCTAGGTAAAGTTCAGTGATAGATCGATAGA | 2.28 | 2.44 | 1.4 | 1.48 | 1.9 | 1.92 | 1.96 | 1.35 | 1.69 | 2.71 | 2.44 | 2.15 | 2.58 | 1.56 | 1.42 | 1.2 | 0.236 | 2.09
8 | TCTATTAGTTGAAGGGCCACCGACGAGTCCGTTT | 2.33 | 0.338 | 0.273 | 0.346 | 1.31 | 0.576 | 0.557 | 0.817 | 1.15 | 1.07 | 0.971 | 0.277 | 0.128 | 1.69 | 0.47 | 0.074 | 0.396 | 1.35
9 | TCTAGTTGGTCAAGGAGGTCACACACGACGGGTA | 2.22 | 3.77 | 0.973 | 1.49 | 2.56 | 4.22 | 1.23 | 4.22 | 1.46 | 3.47 | 4.26 | 4.38 | 4.29 | 0.835 | 4.27 | 3.57 | 2.15 | 2.71
10 | CAAACTAGGTGAAGAGGTCAAAGTCCGCTTCCCG | 7.18 | 7.52 | 2.35 | 2.46 | 2.49 | 5.31 | 1.58 | 5.42 | 0.811 | 4.19 | 4.7 | 5.44 | 3.96 | 1.73 | 5.48 | 3.86 | 1.42 | 3.38
11 | ATCTCTAGGTAAAAGTTTAGTGAATCCCGAGGAT | 2.01 | 2.09 | 0.984 | 0.97 | 0.897 | 0.34 | 0.253 | 0.103 | 0.693 | 0.667 | 0.137 | 0.438 | 0.614 | -0.116 | 0.318 | 0.379 | 0.343 | 0.554
12 | TCAGACAGGTGAAGCTAACTCAGGTACGCAGTCG | 2.31 | 0.713 | 0.0407 | -0.303 | 0.616 | 0.0875 | 0.111 | 0.285 | 0.225 | 0.749 | 0.0204 | 0.241 | 0.351 | 0.962 | 0.617 | 0.525 | -0.351 | -0.124
13 | CTAGCAAGGTGAACAAGGTCGTTGATTACTATTC | 2.52 | 2.56 | 0.0933 | -0.41 | 0.474 | 2.46 | 1.4 | 1.95 | -0.493 | 2.15 | 1.77 | 1.68 | 1.5 | 1.25 | 2.1 | 3.18 | 1.45 | 2.32
14 | GCTGCTAGGTCAACTGATGGTCCGCTAAAGCTCG | 4.62 | 3.92 | -0.331 | -0.853 | 0.857 | 0.939 | -0.584 | 2.05 | -0.897 | 4.04 | 3.41 | 4.2 | 5.3 | 1.53 | 2.8 | 2.73 | 1.26 | 0.106
15 | CAAACTAGCTCACAGAGGTCAAAGTCCGTGCGTA | 0.877 | 2.03 | 0.153 | 0.182 | 4.66 | 5.9 | 3.09 | 6.47 | 2.88 | 3.87 | 4.34 | 5.3 | 4.81 | 1.5 | 6.31 | 3.53 | 1.27 | 3.71

Reference: the supplement of paper PMC6555819
